Compounds with a hit are over-represented: about 6.2% of the library has one in this group of screens.
KB-V1 MDR tox = kills drug-selected multidrug resistant KB-V1 cells; KB-V1 MDR cells viability, CellTiter-Glo, 72 h; Potency, µM (series often up to 46.1 µM), most hits filed as cytotoxic; 3.4% of 400,000 active; also: % is scaled to controls: 0 for no effect and ±100 for the full control effect; nearly all actives have a fitted effect of over 60% in size
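Compound-treated KB-V1 multidrug-resistant cells, 72 h, 37 degrees C; viability by CellTiter-Glo. Fitted qHTS curves give the values.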
HT1080NT lethal = kills 2HG-producing HT-1080-NT fibrosarcoma cells; AID 686970; 1.6% of 360,000 active; Potency, µM (highest dose often 46.1 µM), inactives show at the top dose activity, negative = less viability, most hits filed as cytotoxic; HT-1080-NT fibrosarcoma viability, CellTiter-Glo ATP luminescence, 48 h;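 also: NT is the 2HG producing partner of a matched IDH1 knockdown line; 0% = DMSO-treated cells and -100% = media-only wells without cells; nearly all actives have a fitted effect of over 55% in size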
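Viability by CellTiter-Glo luminescence after 48 h compound exposure at 37C of HT-1080-NT cells (750/well, RPMI, 5% FBS). % activity scaled between DMSO wells and medium-only wells, then curve-fitted and categorized by curve class.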
KB-3-1 tox = KB-3-1 parental cell cytotoxicity | 1.4% of 400,000 active | KB-3-1 viability, CellTiter-Glo ATP luminescence, 72 h | Potency, µM (top dose mostly 46.1 µM), usual class: cytotoxic; also: % is scaled to controls: 0 for no effect and ±100 for the full control effect; nearly all actives have a fitted effect of over 60% in size
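Parental KB-3-1 viability, qHTS format: 72 h compound exposure, 37 °C; CellTiter-Glo; media-only wells and DMSO plates as controls; concentration-effect fits on corrected data.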
ATXN2 expr inh = reduces ATXN2 reporter expression in HEK-293 cells | HEK-293 ATXN2-luciferase reporter, luminescence, 24 h | Potency, µM (doses to about 57 µM), without a hit: at the highest dose activity change, negative = inhibition, actives largely listed as inhibitors | 0.72% of 360,000 active | AID 1745845; also: % is scaled to controls: 0 for no effect and ±100 for the full control effect; nearly all actives have a fitted effect of over 55% in size
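qHTS (up to 57 uM final) was run with 24 h compound exposure of reporter cells at 37 °C. Each well was multiplexed: SteadyGlo luminescence measured ATXN2-luciferase expression after a fluorogenic Gly-Phe-AFC viability readout (25 uM final).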
ATXN viability = cell viability loss in ATXN counter-screen; S2 cells (HEK-293 line with an ATXN2-luciferase reporter) viability, CellTiter-Fluor protease fluorescence, 24 h; Potency, µM (doses to about 56.7 µM), most hits filed as cytotoxic; 0.49% of 400,000 active; also: nearly all actives have a fitted effect of over 40% in size
HT1080 IDH1KD tx = HT-1080 IDH1 knockdown cell toxicity (counter line) | 2% of 360,000 active | AID 686971 | Potency, µM (highest dose often 46.1 µM), without a hit: at the highest dose activity, negative = toxicity, hits mostly cytotoxic | HT-1080 IDH1 knockdown viability, ATP luminescence, 48 h;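 also: 0% = DMSO wells and -100% = cell-free medium wells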
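Knockdown cells (IDH1KD HT-1080) received compounds 2 h after plating at 750 cells/well and were kept 48 h at 37 °C in 5% FBS RPMI. A CellTiter-Glo luminescence read gave % activity for curve fitting.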
* marks the source's active call; other numbers are inactive results; i = inactive; ? = inconclusive; / = not tested or not shown; [ ] = dose if it differs, or a comment. Calls follow the shape of the dose curve; as a rule, active = well fitted curve in the direction sought with a large enough effect; inconclusive = small, poorly fitted or top-dose-only effect, or another doubt; inactive = no such curve, though single readings can be large; an effect the other way counts as inactive or inconclusive. Potency is read from the fitted curve at half-maximal effect.

SMILES | KB-V1 MDR tox | HT1080NT lethal | KB-3-1 tox | ATXN2 expr inh | ATXN viability | HT1080 IDH1KD tx
C/C(=N\NC(=O)c1ccccc1C)c1ccc(NC(=O)c2cccs2)cc1 | 5.8µM* | -3% | i | 4% | ? | -30%
COc1ccc2c(C)nc(Nc3nc(C)cc(C)n3)nc2c1 | ? | 0.45µM* | i | -13% | i | 0.89µM*
CCOC(=O)Nc1ccc(NCc2ccc(F)cc2)nc1N | i | ? | i | 5% | i | ?
CC(=O)c1ccccc1-c1ccc2c(c1)CC(CNC(=O)c1cc(C)on1)O2 (centres undefined) | / | / | / | / | i | /
C[C@@H]1CN([C@H](C)CO)C(=O)c2c(c3ccccc3n2C)-c2ccccc2CO[C@H]1CN(C)Cc1ccc(C(F)(F)F)cc1 | i | ? | ? | ? | 28µM* | 18µM*
COc1ccc(CN(Cc2ccccc2)C(=O)c2cccc(C#N)c2)cc1COc1ccc(NC(C)=O)cc1 | / | -1% | / | / | / | -1%
O=C(CSc1ncc2c(n1)-c1ccccc1N(Cc1ccc(F)cc1)S2(=O)=O)NCCc1ccccc1 | i | / | i | 7% | i | /
O=C1/C(=C/c2cccnc2)CCc2c1[nH]c1ccccc21 | 13µM* | 15µM* | i | 9% | i | 13µM*
CCCC(=O)N(CCN(C(=O)CCC)c1ccccc1)c1ccccc1 | 10µM* | 6% | i | -4% | i | -7%
Cn1cnc(Sc2ncnc3nc[nH]c23)c1[N+](=O)[O-] | ? | ? | ? | / | ? | 18µM*
CCOc1ccccc1N(C(=O)c1snc(C(N)=O)c1N)C(C(=O)NCCC(C)C)c1ccco1 (centres undefined) | 13µM* | -11% | i | -5% | i | 0%
CC1=C(C(=O)OC2CCCCCC2)C(c2ccc(Cl)cc2Cl)CC(=O)N1 (centres undefined) | i | / | i | 5% | i | /
O=C(Cn1nc(C(F)(F)F)c2c1CCCC2)Nc1cccc(Cl)c1 | i | / | ? | ? | ? | /
Cc1ccc2nc(C3CCCCC3)c(CC(C)(C)C)n2c1 | i | 16µM* | i | -32% | 22µM* | ?
O=C(Nc1cccc(-c2nc3ncccc3o2)c1)c1ccc(-c2cccc(Cl)c2Cl)o1 | 6.5µM* | / | i | ? | ? | /
CCN1CCN(CCCNC(=O)c2cc3c(s2)-c2ccccc2OC3)CC1 | ? | ? | i | ? | i | ?
CCc1ccccc1NC(=O)C1(S(=O)(=O)c2ccc(Cl)cc2)CC1 | i | / | i | 0% | i | /
CN(C)S(=O)(=O)N1CCC(Oc2ccc(C(=O)N3CCCCCCC3)cc2)CC1 | 10µM* | -4% | ? | 30% | i | -4%
CC1(C)Cc2ccccc2C(Nn2cnnc2)=N1 | i | 6% | i | 4% | i | 2%
COc1ccc(C(=O)c2ccccc2CN2C(=O)c3ccccc3C2=O)cc1 | 16µM* | -1% | i | 8% | i | 5%
CC(C)n1cnc2cc(NC(=O)c3ccco3)ccc21 | i | 4% | i | -27% | i | 20%
O=C(CCN1C(=O)/C(=C/c2ccccc2)SC1=S)Nc1cccnc1 | i | 3% | i | -7% | i | 11%
C/C(=N\NC(=O)c1cc(-c2cccnc2)nc2ccccc12)c1ccc(O)cc1O | ? | ? | ? | 4µM* | ? | ?
COc1ccc(C)cc1NC(=O)CCS(=O)(=O)c1cc2c3c(c1)CCN3C(=O)CC2 | i | / | i | 1% | i | /
O=C(CN1C(=O)COc2ccc(S(=O)(=O)N3CCCC3)cc21)N1CCN(c2ccccc2F)CC1 | i | / | i | 7% | ? | /
SMILES | KB-V1 MDR tox | HT1080NT lethal | KB-3-1 tox | ATXN2 expr inh | ATXN viability | HT1080 IDH1KD tx
Cn1nc(C(C)(C)C)cc1C(=O)N1CCCCC1c1cc(C(=O)Nc2cccc(C#N)c2)no1 (centres undefined) | i | ? | i | -16% | ? | 9%
CC(=O)OCC(=O)Nc1cc(S(=O)(=O)N2CCCCCC2)ccc1Cl | i | 8% | i | / | i | 3%
O=c1[nH]c(CSc2nc3ccccc3s2)nc2ccccc12 | i | -15% | i | 14% | i | -10%
CCN(CC)c1ccc(C(=C2C=CC(=[N+](CC)CC)C=C2)c2cc(S(=O)(=O)O)ccc2S(=O)(=O)[O-])cc1 | / | / | / | 11µM* | ? | /
CCc1ccc(NC(=O)Cn2c(=O)n(Cc3nc(-c4ccccc4)no3)c(=O)c3cc4c(cc32)OCO4)cc1 | i | / | i | -20% | i | /
COc1ccccc1-n1cnc2cc(NC(=O)c3ccco3)ccc21 | ? | 11µM* | ? | 53% | i | ?
COc1ccc(-c2c3c(=O)n(C)c(=O)n(C)c3cn2-c2cccc(N)c2)cc1 | i | / | i | -14% | ? | /
O=c1sc(/C=N/Nc2ccccc2)c(Cl)n1Cc1ccccc1 | i | 15µM* | i | 6%[11.3 µM] | i | 13µM*
O=C1OC(c2ccccc2)(c2ccc(O)cc2)c2ccccc21 (centres undefined) | i | 21µM* | i | 2% | i | ?
COc1ccc(/C=C/C(=O)N2CCN(c3ccccc3)CC2)cc1S(=O)(=O)N1CCOCC1 | 7.3µM* | -20% | i | -32% | ? | -17%
CCC(=O)NC(c1ccc(C)cc1)c1cc([N+](=O)[O-])c2cccnc2c1O (centres undefined) | i | 16µM* | ? | ? | i | 13µM*
Cc1cccc2c1NC(=O)/C2=C\C(=O)c1cccs1 | ? | 18µM* | i | ? | i | 16µM*
CCOCCCNC(=O)/C(C#N)=C/c1cc(Br)c(O)c(Br)c1 | 3.7µM* | 2.3µM* | 6.5µM* | -12% | i | 2.1µM*
O=C(O[C@H]1[C@H](Cc2ccccc2)NS(=O)(=O)[C@H]2C[C@@H]3C=C[C@]12O3)c1ccccc1Br | i | / | i | / | / | /
Cc1c(CCOC(=O)c2ccccc2)sc[n+]1CC(=O)c1ccc(Br)cc1 | 7.3µM* | ? | ? | -17% | i | ?

Screening results (PubChem)
